Assay results published in PubChem BioAssay (NCATS).
Inconclusive results are not listed. Activity calls are given as the source filed them. The call rests on the fitted dose curve; in most records, active means well fitted curve in the direction sought with a large enough effect; inconclusive means small, poorly fitted or top-dose-only effect, or effect the other way, or another doubt; inactive means no such curve, though single readings can be large or run the other way.

Assay: qHTS Assay for Identification of Small Molecule Agonists for NFkB Signaling Pathway. (AID 624478);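 further: compounds tested together with TNF alpha at its EC50 of 10 pM; 0% is about no effect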
Conditions: NFkB pathway reporter cell assay, agonist mode, cells co-stimulated with 10 pM TNF alpha; series mostly up to 46.1 µM; activation: at the top concentration
Description: The TNF alpha/NFkB signaling pathway was assayed in NFkB-bla cells (Invitrogen), a ME-180 cervical carcinoma line containing a stably integrated beta-lactamase reporter gene controlled by a NFkB response element. This reporter is induced by TNF alpha at 10 pM EC50 and inhibited by the proteosome inhibitor MG-132 at approximately 100 nM IC50. The assay was screened at the EC50 of TNF alpha activation to identify activators of TNF alpha/NFkB signaling
Cells were trypsinized, washed in assay medium (AM, OPTI MEM with 0.5% fetal bovine serum, 0.1 mM nonessential amino acids, 1 mM sodium pyruvate, 10mM HEPES pH 7.3, 100U/ml penicillin, and 100 ug/ml streptomycin) and plated at 1000 cells/5 uL/well into black clear-bottom 1536 well plates. After an overnight incubation at 37 C and 5% CO2, 23 nL of compound were delivered by a pin tool, 1 uL of TNF alpha (10 pM final concentration in AM) was added and plates were incubated at 37 C for 5 hrs. One uL of LiveBLAzerTM detector mix (Invitrogen) was added, the plates incubated at room temperature for 2 hrs, and fluorescence intensity at 460 and 530 nm emission was measured at 405 nm excitation by an Envision (Perkin Elmer).
For `Cc1cn(-c2cc(NC(=O)c3ccc(C)c(Nc4nccc(-c5cccnc5)n4)c3)cc(C(F)(F)F)c2)cn1`, the “activation” value was 26.1% (inactive). For `COCCn1c2c([n+](Cc3cnccn3)c1C)C(=O)c1ccccc1C2=O`, the “activation” value was 1.43% (inactive). With `Cn1cc(-c2[nH]c3cc(NC(=O)[C@H](N)C4CCCCC4)cc4c3c2C=NNC4=O)cn1` the “activation” value was 8.7% (inactive). With `COc1cc2ncn(-c3cc(OCc4ccccc4C(F)(F)F)c(C(N)=O)s3)c2cc1OC` the “activation” value was 1.51% (inactive). With `CN1CCN(c2ccc3nc(-c4c(N)c5c(F)cccc5[nH]c4=O)[nH]c3c2)CC1` the “activation” value was 15.9% (inactive). For `O=C(c1ccc(Nc2nccc(-c3cc4ccccc4s3)n2)cc1)N1CCC(N2CCCC2)CC1`, the “activation” value was 4.33% (inactive). In the case of `O=C(Nc1cc(C(F)(F)F)cc(C(F)(F)F)c1)c1cc(Cl)ccc1O`, the “activation” value is reported as 16.9% (inactive). For `Cc1ccc(C(N)=O)cc1Nc1nccc(-c2cn(C(C)C)c3cnccc23)n1`, the “activation” value was 0.0667% (inactive). In the case of `COC(=O)c1ccc2c(C(=Nc3ccc(N(C)C(=O)CN4CCN(C)CC4)cc3)c3ccccc3)c(O)[nH]c2c1`, the “activation” value is reported as -6.6% (inactive). In the case of `O=C(NCCS(=O)(=O)c1ccc(C(F)(F)F)cn1)c1ccc(Cl)cc1`, the “activation” value is reported as -0.205% (inactive). With `CC(C)c1ccc(Cn2ccc3c4c(N)nc(NC5CC5)nc4ccc32)cc1` the “activation” value was -1.22% (inactive). In the case of `C=C1C(=CC=C2CCC[C@]3(C)[C@@H]([C@H](C)C=C[C@H](C)C(C)C)CC[C@@H]23)C[C@@H](O)C[C@@H]1O`, the “activation” value is reported as 5.94% (inactive). For `CC(C)c1ccccc1Cc1cc(C(=O)Nc2ccc(S(=O)(=O)c3ccccc3C(C)(C)C)cc2)c(O)c(O)c1O`, the “activation” value was 24.3% (inactive). In the case of `C[C@@H](Oc1cc(-n2cnc3ccc(CN4CCN(C)CC4)cc32)sc1C(N)=O)c1ccccc1C(F)(F)F`, the “activation” value is reported as 0.8% (inactive). In the case of `COc1cc(C(C)C)c2c(c1)S(=O)(=O)N(COc1cc(=O)n3cccc(OCCN4CCCCC4)c3n1)C2=O`, the “activation” value is reported as -3.08% (inactive). With `CN(C)CC=CC(=O)Nc1cc2c(Nc3ccc(F)c(Cl)c3)ncnc2cc1O[C@H]1CCOC1` the “activation” value was 0.273% (inactive). For `CC(NCc1ccc2c(c1)nc(NC(=O)c1ccc(-c3cn[nH]c3)s1)n2CC(C)(C)O)C(C)(C)C` (stereo not given), the “activation” value was -2.74% (inactive). With `CNc1nccc(-c2cccnc2Oc2cc(C(=O)Nc3cccc(C(F)(F)F)c3)ccc2C)n1` the “activation” value was -0.617% (inactive). For `CC1(O)CC(c2nc(-c3ccc4ccc(-c5ccccc5)nc4c3)c3c(N)nccn23)C1` (stereo not given), the “activation” value was -0.0214% (inactive). In the case of `O=C(O)c1ccc2c(c1)nc(Nc1cccc(Cl)c1)c1ccncc12`, the “activation” value is reported as 0.342% (inactive). With `C=CC(=O)Nc1cccc(Oc2nc(Nc3ccc(N4CCN(C)CC4)cc3OC)ncc2Cl)c1` the “activation” value was 3.99% (inactive). With `C1=CCOCc2cc(ccc2OCCN2CCCC2)Nc2nccc(n2)-c2cccc(c2)OCC1` the “activation” value was 0.582% (inactive). For `C[C@]1(CO)CN(c2cc(C(=O)Nc3ccc4c(c3)-c3c(c(C(N)=O)nn3-c3ccc(F)cc3)CC4)c(Cl)cn2)C[C@@]1(C)CO`, the “activation” value was -0.502% (inactive). In the case of `CCC[C@H](NC(=O)C(C#N)=Cc1cccc(Br)n1)c1ccccc1`, the “activation” value is reported as 13.9% (inactive). For `CC(C)[C@H](C(=O)Nc1ccc(C(=O)NO)cc1)c1ccccc1`, the “activation” value was -1.32% (inactive). For `CC(C)(O)CCc1ccc(OCc2cc(-c3cccc(OC(F)F)c3)c3ncccc3c2)cc1`, the “activation” value was 0.641% (inactive). With `CC1(C)CCC(c2ccc(Cl)cc2)=C(CN2CCN(c3ccc(C(=O)NS(=O)(=O)c4ccc(N[C@H](CCN5CCOCC5)CSc5ccccc5)c(S(=O)(=O)C(F)(F)F)c4)cc3)CC2)C1` the “activation” value was 9.02% (inactive). In the case of `CCN(CC)CCCCNc1ncc2cc(-c3cc(OC)cc(OC)c3)c(NC(=O)NC(C)(C)C)nc2n1`, the “activation” value is reported as 20.8% (inactive). With `CN1CCC(CNc2ccc3ncc(-c4cccc(OC(F)(F)F)c4)n3n2)CC1` the “activation” value was 3.48% (inactive). In the case of `NC(=O)c1c(OCc2c(F)cc(Br)cc2F)nsc1NC(=O)NCCCCN1CCCC1`, the “activation” value is reported as -1% (inactive). In the case of `C[C@@H](Oc1cc(-c2cnn(C3CCNCC3)c2)cnc1N)c1c(Cl)ccc(F)c1Cl`, the “activation” value is reported as 2% (inactive). For `C=CCn1c(=O)c2cnc(Nc3ccc(N4CCN(C)CC4)cc3)nc2n1-c1cccc(C(C)(C)O)n1`, the “activation” value was -2.2% (inactive). With `CC(C)(C)OC(=O)Nc1ccc(-c2cc(C(=O)NCCCCCCC(=O)NO)no2)cc1` the “activation” value was 1.18% (inactive). In the case of `NC(=O)Nc1cc(-c2cccc(F)c2)sc1C(=O)N[C@H]1CCCNC1`, the “activation” value is reported as 0.12% (inactive). In the case of `Cn1c(=O)n(-c2ccc(C(C)(C)C#N)cc2)c2c3cc(-c4cnc5ccccc5c4)ccc3ncc21`, the “activation” value is reported as 2.74% (inactive). In the case of `CN(C)CCCN=c1c2ccccc2n(C)c2[nH]c(=O)n(C)c(=O)c12`, the “activation” value is reported as -1.33% (inactive). For `Cc1cccc(C=NNc2cc(N3CCOCC3)nc(OCCc3ccccn3)n2)c1`, the “activation” value was -0.682% (inactive). With `CC[C@@H]1C(=O)N(C)c2cnc(Nc3ccc(C(=O)NC4CCN(C)CC4)cc3OC)nc2N1C1CCCC1` the “activation” value was 1.87% (inactive). For `COc1ccc(OC)c(-c2nnc3ccc(-c4ccc(OC)c(O[C@@H]5CCOC5)c4)nn23)c1`, the “activation” value was -1.76% (inactive). With `CNC(=O)c1cc(Oc2ccc(NC(=O)Nc3cc(C(C)(C)C)nn3-c3ccc4ncccc4c3)c(F)c2)ccn1` the “activation” value was -0.863% (inactive).
